# Laboratory results reported in PubChem BioAssay AID504700 (The Scripps Research Institute Molecular Screening Center, 2011).
# In all, about 340,000 compounds went through this assay and about 270 (0.079%) were called active.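 How the source made its calls: active means activation above a cutoff set at the mean over all compounds plus 3 SD (cut at about 18% in these data); inactive means the rest.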 The list comes from a sample in which actives are over-represented; it also holds similar structures and randomly drawn compounds.
# Target: cAMP-dependent protein kinase catalytic subunit beta (Homo sapiens) + cAMP-dependent protein kinase type II-beta regulatory subunit (Homo sapiens) (UniProt P22694+P31323)
# Experiment: activators of PKA-R2B holoenzyme, primary screen, biochemical, fluorescence polarization, Cy5-IP20, human (AID 504700);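 further: higher means more holoenzyme dissociation and a rise in polarization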
# Details: PKA-R2B holoenzyme dissociation, at 11.4 µM, hits give high values, 0% DMSO only, 100% 113 µM cGMP, R2B truncated from residue 108, S112A mutant
# Chain of cAMP-dependent protein kinase catalytic subunit beta (Homo sapiens) + cAMP-dependent protein kinase type II-beta regulatory subunit (Homo sapiens) (P31323 whole entry, looked up, other chains not shown): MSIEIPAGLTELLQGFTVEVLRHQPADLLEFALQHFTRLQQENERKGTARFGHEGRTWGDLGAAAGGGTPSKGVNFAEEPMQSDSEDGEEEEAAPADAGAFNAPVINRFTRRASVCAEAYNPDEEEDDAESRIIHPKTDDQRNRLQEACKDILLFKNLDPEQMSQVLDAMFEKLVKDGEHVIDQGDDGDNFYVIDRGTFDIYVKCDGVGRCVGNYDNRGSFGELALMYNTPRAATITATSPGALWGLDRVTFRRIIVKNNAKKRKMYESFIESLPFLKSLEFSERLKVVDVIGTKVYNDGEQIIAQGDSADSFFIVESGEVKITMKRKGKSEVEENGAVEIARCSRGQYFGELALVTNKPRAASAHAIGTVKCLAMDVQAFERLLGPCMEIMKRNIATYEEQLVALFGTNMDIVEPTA
row,SMILES,activation
1,COc1ccccc1-c1n[nH]nc1C1=CC(=O)CC(C)(C)C1,-8.69% (inactive)
2,COc1ccccc1C1SCCN1C(=O)c1ccc([N+](=O)[O-])cc1 (stereo not drawn),0.16% (inactive)
3,CNC(=O)C1CN(C(=O)c2cccc(S(=O)(=O)N3CCc4ccccc43)c2)c2ccccc2O1 (stereo not drawn),1.53% (inactive)
4,O=C(COC(=O)CCc1c[nH]c2ccccc12)Nc1cccc(Cl)c1,1.73% (inactive)
5,Cc1ccc(S(=O)(=O)N2CCCCC2)cc1NC(=O)CCNC(=O)c1ccccc1Cl,16.1% (inactive)
6,O=C(COC(=O)c1ccc(S(=O)(=O)N2CCCCCC2)cc1)Nc1ccccc1C(F)(F)F,-16.8% (inactive)
7,O=C(c1ccc(F)cc1)N1CCCC(C(=O)N2CCCCC2)C1 (stereo not drawn),-0.42% (inactive)
8,Cc1cccc(C)c1NC(=O)CNC(=O)c1ccc(N2CCOCC2)c([N+](=O)[O-])c1,-5.41% (inactive)
9,COc1ccc(CN2C(=O)C(CC(=O)NCc3cccc4ccccc34)CC(C(=O)N3CCOCC3)=C2C)cc1 (stereo not drawn),2.78% (inactive)
10,CCc1cc(-c2nnn(CCC3COCCO3)c2CC)ccc1-c1cn(Cc2ccc3ccccc3c2)nn1 (stereo not drawn),2.92% (inactive)
11,COc1cc(C)c(CN2CCN(C(=O)CCC(=O)c3ccc(C)s3)CC2)cc1OC,-4.23% (inactive)
12,Cc1cc2c3ccccc3[nH]c(=O)n2n1,-8.33% (inactive)
13,CC(=O)Nc1c(-c2ccc(C)cc2)nc2ccc(Cl)cn12,-8.99% (inactive)
14,COc1ccc(NC(=O)N(C)C[C@H]2Oc3ncc(C#C[C@@H](C)O)cc3C(=O)N([C@H](C)CO)C[C@H]2C)cc1,2.12% (inactive)
15,O=C1[C@H]2[C@@H](c3ccc(C(F)(F)F)cc3)N[C@]3(CCCN(Cc4ccc(Cl)cc4)C3=O)[C@H]2C(=O)N1Cc1ccccc1,-7.06% (inactive)
16,N#Cc1ccccc1CN1C(=O)S/C(=C/c2cccn2-c2cccc(C(=O)O)c2)C1=O,24.5% (active)
17,C[C@H]1CN([C@@H](C)CO)C(=O)c2cc(-c3cccc(F)c3)cnc2O[C@@H]1CN(C)S(C)(=O)=O,4.49% (inactive)
18,Cc1cc(=O)c2ccc(NC(=O)c3ccccc3)cc2[nH]1,0.43% (inactive)
19,COc1ccc(OC)c(NC(=O)C2CCCN2S(=O)(=O)c2ccc3c(c2)CC(C)N3C(C)=O)c1 (stereo not drawn),-3.21% (inactive)
20,CCOc1ccc(S(=O)(=O)NCCC(=O)NNC(=O)c2ccc(F)cc2)cc1,-0.05% (inactive)
21,CCc1cccc(CC)c1N1C(=O)CC(Sc2ccccc2N)C1=O (stereo not drawn),3.56% (inactive)
22,CCCCCCNC(=O)O[C@H]1CN(C(=O)OC(C)C)N(C(=O)OC(C)C)[C@@H]2CN(S(=O)(=O)c3ccc(C)cc3)C[C@]12O,-13.6% (inactive)
23,S=C(NN=Cc1ccccn1)Nc1ccccn1,12.6% (inactive)
24,C[C@H](CO)N1C[C@H](C)[C@@H](CN(C)S(=O)(=O)c2ccc(F)cc2)OCc2cnnn2CCCC1=O,-2.57% (inactive)
25,CCN(CC)C(=O)C1=C(C)N(Cc2ccc(F)cc2)C(=O)C(CC(=O)NCc2cccc3ccccc23)C1 (stereo not drawn),1.37% (inactive)
26,O=C(O)C1CCCN1c1nc(Cl)ccc1[N+](=O)[O-] (stereo not drawn),5.76% (inactive)

row,SMILES,activation
1,O=C(NCc1ccccc1)C1CNCC(C(=O)NCc2ccccc2)C1 (stereo not drawn),9% (inactive)
2,CCC(Oc1ccccc1)C(=O)OCC(=O)Nc1c(C)nn(-c2ccccc2)c1C (stereo not drawn),-5.13% (inactive)
3,Nc1cccc(OCCCCCOc2cccc(N)c2)c1,5.43% (inactive)
4,Cc1ccc(CN(C)C[C@@H]2OCc3cnnn3CCCC(=O)N([C@@H](C)CO)C[C@H]2C)cc1,-5.57% (inactive)
5,O=C(c1ncn2c1c(=O)[nH]c1ccccc12)N1CCc2ccccc2C1,0.26% (inactive)
6,O=S1(=O)CCN(Cc2ccccc2)CC1,-1.42% (inactive)
7,CNS(=O)(=O)c1ccc2c(c1)[nH]c(=S)n2C,9.72% (inactive)
8,COc1ccc(C(C)(C)C)cc1NC(=O)CN(C)C1=NS(=O)(=O)c2ccccc21,-0.8% (inactive)
9,O=NN(CCCl)C(=O)NCCc1cccc[n+]1[O-],-9.83% (inactive)
10,CC(=O)c1ccc(OCC(=O)N(C)C2CCS(=O)(=O)C2)cc1 (stereo not drawn),-5.08% (inactive)
11,CN(c1ccccc1)S(=O)(=O)c1ccc(C(=O)NCc2cccnc2)cc1,-3.42% (inactive)
12,COc1cc(NC(=O)C2=C(C)OCCS2)c(Cl)cc1C(=O)NCCCN1CCCC(C)C1 (stereo not drawn),-6.54% (inactive)
13,C[C@@H]1CN([C@H](C)CO)S(=O)(=O)c2ccc(C#C[C@@H](C)O)cc2O[C@@H]1CN(C)Cc1ccc(-c2ccccc2)cc1,-12.3% (inactive)
14,COc1ccc(NC2CCCN(C(=O)c3ccccc3-c3ncc[nH]3)C2)cc1 (stereo not drawn),-6.86% (inactive)
15,CC(C)(C)c1nnc(N/N=C/c2ccc(O)cc2)n(N)c1=O,21.1% (active)
16,COc1ccc(CC(NC(C)=O)C(=O)NC2CCN(C(=O)c3ccc(OC)c(OC)c3)CC2)cc1OC (stereo not drawn),-5.58% (inactive)
17,Cc1cn([C@H]2C[C@H](O)[C@@H](CNC(=O)[C@H](N)Cc3cccnc3)O2)c(=O)[nH]c1=O,3.26% (inactive)
18,CC1(C)CC(=O)C=C(c2ccccc2CO)C1=O,-3.08% (inactive)
19,CC1=C(C(=O)N(C)C)CC(CC(=O)NCCN2CCOCC2)C(=O)N1Cc1ccccc1 (stereo not drawn),10.5% (inactive)
20,O=C(CCN1CCCCC1)Nc1ccc(F)c(F)c1,-4% (inactive)
21,C[C@@H]1CN([C@@H](C)CO)C(=O)CCCn2cc(nn2)CO[C@H]1CN(C)S(=O)(=O)c1ccc(-n2cccn2)cc1,-4.5% (inactive)
22,N#CCCN(C(=O)Nc1ccc(Cl)c(Cl)c1)C1CCCCC1,1.61% (inactive)
23,Cc1ccc(-c2ccc(C3=CC(=O)CC(C)(C)C3=O)cc2)cc1,9.99% (inactive)
24,O=C(OCc1cn([C@@H]2C[C@H](c3ccc(Cl)cc3)N(Cc3cccs3)C[C@H]2O)nn1)c1ccccc1,-14.6% (inactive)
25,C[C@H]1Cn2cnc(C(=O)N[C@@H](Cc3c[nH]c4ccccc34)C(=O)OC(C)(C)C)c2C(=O)N1,-2.27% (inactive)
26,O=C(OCc1ccccc1)N1CCC2CC1c1cc(N3CCN(S(=O)(=O)c4cc(Cl)cc(Cl)c4)CC3)ccc12 (stereo not drawn),-12.1% (inactive)

row,SMILES,activation
1,CCCc1c(C)nc2scc(-c3ccc(Cl)cc3)n2c1=O,-2.72% (inactive)
2,CSc1ncnc2c1ncn2CCCNCC(C)c1ccccc1 (stereo not drawn),-3.46% (inactive)
3,O=C(Nc1cc(F)ccc1F)c1ccc2c(=O)n3c(nc2c1)CCC3,0.72% (inactive)
4,CCN1C(=O)[C@H]2[C@@H](c3ccccc3)N[C@]3(CCCN(Cc4ccc(C)cc4)C3=O)[C@H]2C1=O,0.79% (inactive)
5,COc1ccc(-c2ccc3[nH]c4c(c3c2)CCN2C[C@H]3[C@H](C)ON(C)[C@H]3C[C@@H]42)cc1,-1.96% (inactive)
6,Cc1sc2nc(-c3ccccc3F)oc(=O)c2c1C,-7.56% (inactive)
7,CC(=O)NC(Cc1ccc(F)c(F)c1)C(=O)NC1CCN(C(=O)c2ccc(C)cc2)CC1 (stereo not drawn),-1.79% (inactive)
8,C[C@H](CO)N1C[C@H](C)[C@H](CN(C)C(=O)Nc2ccc3c(c2)OCO3)Oc2ncc(Br)cc2C1=O,6.88% (inactive)
9,COc1ccc(CC(NC(C)=O)C(=O)NC2CCN(C(=O)c3ccc(Cl)cc3)CC2)cc1 (stereo not drawn),19.4% (active)
10,COc1ccc(C/C(C)=N/NC(=O)c2cc(C)oc2C)cc1,-9.63% (inactive)
11,COc1ccc(-c2ccc(CN3C(CC(C)C)C(=O)N(Cc4cn(CC5CCCCC5)nn4)CCS3(=O)=O)cc2)cn1 (stereo not drawn),5.33% (inactive)
12,Cn1c(=O)cc(OCCCC(=O)N2CCN(Cc3ccc4c(c3)OCO4)CC2)c2ccccc21,-7.18% (inactive)
13,Cc1ccc(NC(=O)c2ccco2)cc1,4.37% (inactive)
14,CC1(C)CN(CCc2ccccc2)C(=O)[C@H]1CC(=O)Nc1ccc(Br)cc1,-0.64% (inactive)
15,C[C@@H]1CN([C@@H](C)CO)S(=O)(=O)c2ccc(C#Cc3cccc(F)c3)cc2O[C@H]1CN(C)S(=O)(=O)c1cn(C)cn1,7.01% (inactive)
16,COc1ccc(C(=O)CSc2nnc(NC(=O)C3CC(=O)N(c4cccc(OC)c4)C3)s2)cc1 (stereo not drawn),-12.2% (inactive)
17,COc1ccc(C(=O)N/N=C(\C)CC(=O)Nc2ccc(Cl)cn2)cc1,-4.03% (inactive)
18,COc1cccc(C(=O)Nc2ccc3nc4n(c(=O)c3c2)CCCCC4)c1,-0.66% (inactive)
19,C[C@@H]1CN([C@@H](C)CO)C(=O)CCCn2nncc2CO[C@H]1CN(C)C(=O)Nc1ccc(C(F)(F)F)cc1,-17.1% (inactive)
20,CC(OC(=O)c1cccc(S(=O)(=O)N2CCOCC2)c1)C(=O)NCC1CCCCC1 (stereo not drawn),12.7% (inactive)
21,c1ccc(CNCc2ccc(CNCc3ccccc3)cc2)cc1,-1.27% (inactive)
22,CSC1=NN(c2ccccc2)CN(c2ccccc2)N1C,9.82% (inactive)
23,Cc1ccc(-c2ccc(CN3C(C)C(=O)N(Cc4cn(CCC5OCCCO5)nn4)CCS3(=O)=O)cc2)cc1 (stereo not drawn),-0.73% (inactive)
24,Cc1nn(Cc2ccccc2)c(C)c1C(=O)NCCN1C(=O)S/C(=C\c2ccc(F)cc2)C1=O,-11.8% (inactive)
25,O=C(C[C@H]1C[C@@H]2c3cc(NC(=O)C4CCC4)ccc3O[C@@H]2[C@H](CO)O1)NC1CCCCC1,-4.88% (inactive)
26,CCc1c(N=O)c(-c2ccccc2)n(O)[n+]1[O-],-1.7% (inactive)
